Assay [1] is described as follows: qHTS assay for small molecules that induce genotoxicity in human embryonic kidney cells expressing luciferase-tagged ATAD5 (AID 651632). Note: nearly all actives have a fitted effect of over 15% in size. In outline:
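Luminescent reporter readout, HEK293T ATAD5-luc line: 16 hr drug exposure (37C, 5% CO2) followed by Amplite, 30 min RT.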
(Quantitative high-throughput screening tests each substance at several concentrations.)

Assay [2] can be described thus: qHTS assay for small molecules that induce genotoxicity in human embryonic kidney cells expressing luciferase-tagged ATAD5 - cell viability (AID 651634; calls by dose curve; note: nearly all actives have a fitted effect of over 25% in size). An outline of the steps: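 Viability read: CellTiter-Fluor fluorescence, 30 min at 37C. Cells: HEK293T, luciferase-tagged ATAD5. Exposure: 15.5 hr, 37C, 5% CO2, compound or DMSO vehicle.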
A short description of assay [3]: qHTS assay to test for compound auto fluorescence at 590 nm (red) in HepG2 cells (AID 720674). In outline: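 Fluorescence at 590 nm emission following 540 nm excitation was recorded from HepG2 wells one hour after compound transfer, with DMSO-only wells as vehicle and Rose Bengal sodium equivalency as the scale.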
Assay [4] can be described thus: qHTS assay to test for compound auto fluorescence at 535 nm (green) in HepG2 cells (AID 720675).
A short description of assay [5]: qHTS assay to test for compound auto fluorescence at 460 nm (blue) in HEK293 cells (AID 720678). In outline: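 After cell attachment (4-5 hr, 37C), compounds were pinned onto HEK293 monolayers in 10% dialyzed FBS medium. The blue channel (405/460 nm) was read following overnight culture. Equivalency was calculated against triamterene.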
The nature of assay [6]: qHTS assay to test for compound auto fluorescence at 590 nm (red) in HEK293 cells (AID 720679). In outline:
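Plates of HEK293 cells (10% dialyzed FBS) are treated with 23 nL compound or DMSO vehicle after a 4-5 hr attachment period, incubated overnight at 37C, and read for red fluorescence at 540/590nm.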

Assay [7] is described as follows: qHTS assay to test for compound auto fluorescence at 535 nm (green) in HEK293 cells (AID 720680).
A short description of assay [8]: qHTS assay to test for compound auto fluorescence at 460 nm (blue) in HEK293 cell free culture (AID 720681). In outline:
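Compounds were added to cell-free DMEM with 10% FBS and fluorescence read directly. The blue channel used 405 nm excitation and 460 nm emission, with triamterene as the reference fluorophore.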

Assay [9] can be described thus: qHTS assay to test for compound auto fluorescence at 535 nm (green) in HEK293 cell free culture (AID 720682). In outline: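 Read-out: 485/535 nm fluorescence intensity, calibrated against fluorescein. Medium only (DMEM + 10% FBS, no cells); test compound or DMSO vehicle added by pintool before plate reading.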
A short description of assay [10]: qHTS assay to test for compound auto fluorescence at 590 nm (red) in HEK293 cell free culture (AID 720683). In outline:
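Cell-free wells of DMEM with 10% FBS received compound, and intrinsic fluorescence was read at excitation/emission 540/590 nm. Values expressed as equivalence to Rose Bengal sodium.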

The nature of assay [11]: qHTS assay to test for compound auto fluorescence at 590 nm (red) in HepG2 cell free culture (AID 720684). An outline of the steps:
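Compound was pinned into wells holding MEM with 10% FBS and no cells, and red fluorescence was read at Ex/Em 540/590 nm. Signal is expressed as auto fluorescence equivalency relative to Rose Bengal sodium.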

Assay [12] can be described thus: qHTS assay to test for compound auto fluorescence at 460 nm (blue) in HepG2 cell free culture (AID 720685). In outline: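 Compound (23 nL) or DMSO pinned into cell-free MEM with 10% FBS; blue fluorescence read at 405/460 nm excitation/emission, expressed as auto-fluorescence equivalency to triamterene.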
A short description of assay [13]: qHTS assay to test for compound auto fluorescence at 535 nm (green) in HepG2 cell free culture (AID 720686).
Assay [14] can be described thus: qHTS assay to test for compound auto fluorescence at 460 nm (blue) in HepG2 cells (AID 720687). An outline of the steps: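 HepG2 cells in MEM with 10% FBS, attached overnight at 37 C, were exposed to compound or DMSO for 1 hr at 37 C, 5% CO2. Blue fluorescence was read at 405/460 nm, with triamterene as reference fluorophore.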
In assay [15] the target is Glucocorticoid receptor (Homo sapiens) (UniProt P04150). Briefly: qHTS assay to identify small molecule agonists of the glucocorticoid receptor (GR) signaling pathway (AID 720691; active = well fitted activation curve with a large enough effect in the signal ratio in the repeat runs, not every such curve was filed as active; inconclusive = weak or mixed curves, or effect the other way; inactive = no such curve, though single readings can be large or run the other way; the % refers to the signal ratio). In outline:
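qHTS in GR-bla HeLa cells: 4 h settling at 37 C/5% CO2, 18 h compound incubation at 37 C, 2 h LiveBLAzer B/G FRET substrate at room temperature, fluorescence intensity measured.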

Assay [16] in a line: qHTS assay for identifying genotoxic compounds that show differential cytotoxicity against isogenic chicken DT40 cell lines with known DNA damage response pathways - wild type cell line (AID 743012). Note: potency is the fitted concentration of half-maximal effect; nearly all actives have a fitted effect of over 60% in size. An outline of the steps:
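First, wild type DT40 cells were plated at 300 per well and equilibrated about 0.5 h at 37 C/5% CO2. Next, compounds in DMSO were added and exposure lasted 40 h. Finally, CellTiter-Glo was added for 30 min at room temperature and luminescence recorded.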

Assay [17] is described as follows: qHTS assay for identifying genotoxic compounds that show differential cytotoxicity against isogenic chicken DT40 cell lines with known DNA damage response pathways - Rev3 mutant cell line (AID 743014). Note: potency is the fitted concentration of half-maximal effect; nearly all actives have a fitted effect of over 55% in size.
Assay [18] in a line: qHTS assay for identifying genotoxic compounds that show differential cytotoxicity against isogenic chicken DT40 cell lines with known DNA damage response pathways - Rad54/Ku70 mutant cell line (AID 743015). Note: potency is the fitted concentration of half-maximal effect; nearly all actives have a fitted effect of over 60% in size.
Assay [19] can be described thus: qHTS assay to identify small molecule antagonists of the androgen receptor (AR) signaling pathway - cell viability counter screen (AID 743033; note: nearly all actives have a fitted effect of over 45% in size).
Assay [20] is described as follows: qHTS assay to identify small molecule antagonists of the androgen receptor (AR) signaling pathway using the MDA cell line - cell viability counter screen (AID 743041; note: nearly all actives have a fitted effect of over 45% in size). An outline of the steps:
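MDA-kb2 AR-luc cells (MMTV-luciferase, AR/GR responsive) treated with compounds plus R1881 agonist for 16 h at 37C. CellTiter-Fluor added at 15.5 h; fluorescence read after 30 min in the same wells.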

A short description of assay [21]: qHTS assay to identify small molecule antagonists of the thyroid receptor (TR) signaling pathway - cell viability counter screen (AID 743064). Note: nearly all actives have a fitted effect of over 50% in size. An outline of the steps:
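GH3.TRE-Luc rat pituitary cells carrying a TRE-luciferase reporter were treated with compound plus 1 nM T3 (final) for 23.5 h at 37 °C. Viability was then read in the same wells by CellTiter-Fluor fluorescence after a further 30 min.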

Assay [22] deals with thyroid hormone receptor (rat, GH3 cells). Put plainly: qHTS assay to identify small molecule agonists of the thyroid receptor (TR) signaling pathway (AID 743066; calls by dose curve).
A short description of assay [23]: qHTS assay to identify small molecule antagonists of the estrogen receptor alpha (ER-alpha) signaling pathway - cell viability counter screen (AID 743074; calls by dose curve;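 note: HEK293 cells carrying ER-alpha-UAS-bla reporter stimulated with 17beta-estradiol; nearly all actives have a fitted effect of over 45% in size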).
Assay [24] deals with Estrogen receptor (Homo sapiens) (UniProt P03372). Briefly: qHTS assay to identify small molecule agonists of the estrogen receptor alpha (ER-alpha) signaling pathway (AID 743075; calls by dose curve;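 note: HEK293 GripTite cells with ER-alpha and UAS-driven beta-lactamase reporter; potency is the fitted concentration of half-maximal effect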).
Assay [25] has the same target. Briefly: qHTS assay to identify small molecule agonists of the estrogen receptor alpha (ER-alpha) signaling pathway using the BG1 cell line (AID 743079). Note: potency is the fitted concentration of half-maximal effect; nearly all actives have a fitted effect of over 20% in size.
A short description of assay [26]: qHTS assay to identify small molecule antagonists of the estrogen receptor alpha (ER-alpha) signaling pathway using the BG1 cell line - cell viability counter screen (AID 743081).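 Note: compound given together with 17beta-estradiol as the ER stimulus; series mostly up to about 70 µM; nearly all actives have a fitted effect of over 45% in size.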
In the next assay the target is Aromatase (Homo sapiens) (UniProt P11511). Put plainly: qHTS assay to identify aromatase inhibitors (AID 743083). Note: series mostly up to about 70 µM; nearly all actives have a fitted effect of over 55% in size.
Assay [27] in a line: qHTS assay to identify aromatase inhibitors - cell viability counter screen (AID 743084).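 Note: cells stimulated with testosterone during compound exposure; nearly all actives have a fitted effect of over 55% in size.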
The nature of assay [28]: qHTS assay to identify small molecule that activate the aryl hydrocarbon receptor (AhR) signaling pathway - cell viability counter screen (AID 743086). In outline: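 HepG2-AhR-luc (HG2L7.5c1) cells, 4000/well, treated 24 h at 37 C with compound; viability measured as CellTiter-Fluor fluorescence after 30 min in the same wells as the luciferase read.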
For assay [29], the target named is Peroxisome proliferator-activated receptor gamma (Homo sapiens) (UniProt P37231). Put plainly: qHTS assay to identify small molecule agonists of the peroxisome proliferator-activated receptor gamma (PPARg) signaling pathway (AID 743094; active = well fitted activation curve with a large enough effect in the signal ratio in the repeat runs, not every such curve was filed as active; inconclusive = weak or mixed curves, or effect the other way; inactive = no such curve, though single readings can be large or run the other way; the % refers to the signal ratio). In outline:
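Compounds dissolved in DMSO were added to PPARg UAS-bla HEK293H cells for 17 h at 37C, and reporter expression was quantified by fluorescence intensity after 1 h with LiveBLAzer B/G FRET substrate.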

Assay [30] concerns the target Acetylcholinesterase (Homo sapiens) (UniProt P22303). Briefly: Acetylcholinesterase (AChE) small molecule antagonists: enzyme-based qHTS assay with human liver microsomes (AID 1347399; calls by dose curve; note: nearly all actives have a fitted effect of over 60% in size). To be noted: Potency: qHTS inhibition; outcome: qHTS inhibition. In outline: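 Recombinant human AChE (50 mU/mL in the enzyme mix) and human liver microsomes (0.25 mg/mL final) were preincubated with compound and NADPH (0.25 mg/mL final) for 30 min at 37 C. Acetylthiocholine/DTNB was then added; thiocholine was read colorimetrically after 10 min at room temperature.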

Assay [31] shares this target. Put plainly: Acetylcholinesterase (AChE) small molecule antagonists: fluorescence cell-based qHTS assay (AID 1347398; calls by dose curve; note: potency is the fitted concentration of half-maximal effect; nearly all actives have a fitted effect of over 50% in size). To be noted: Potency: AChE activity; outcome: AChE activity. An outline of the steps:
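SH-SY5Y cells (2000/well), attached overnight, incubated with compound 30 min at 37 C. Acetylthiocholine plus Thiolite Green then added for 40 min at room temperature. Thiocholine fluorescence (Ex/Em 490/520 nm) reports cellular AChE activity.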

Each structure is given as a SMILES string. Calls of active or inactive are those of the source. Unless noted, calls come from the whole dose curve; as a rule, active = well fitted curve in the direction sought with a large enough effect in the repeat runs; inconclusive = weak or mixed curves; inactive = no such curve, though single readings can be large; an effect the other way counts as inactive or inconclusive.

Acetylcholinesterase (Homo sapiens), sequence (P22303 whole entry, looked up): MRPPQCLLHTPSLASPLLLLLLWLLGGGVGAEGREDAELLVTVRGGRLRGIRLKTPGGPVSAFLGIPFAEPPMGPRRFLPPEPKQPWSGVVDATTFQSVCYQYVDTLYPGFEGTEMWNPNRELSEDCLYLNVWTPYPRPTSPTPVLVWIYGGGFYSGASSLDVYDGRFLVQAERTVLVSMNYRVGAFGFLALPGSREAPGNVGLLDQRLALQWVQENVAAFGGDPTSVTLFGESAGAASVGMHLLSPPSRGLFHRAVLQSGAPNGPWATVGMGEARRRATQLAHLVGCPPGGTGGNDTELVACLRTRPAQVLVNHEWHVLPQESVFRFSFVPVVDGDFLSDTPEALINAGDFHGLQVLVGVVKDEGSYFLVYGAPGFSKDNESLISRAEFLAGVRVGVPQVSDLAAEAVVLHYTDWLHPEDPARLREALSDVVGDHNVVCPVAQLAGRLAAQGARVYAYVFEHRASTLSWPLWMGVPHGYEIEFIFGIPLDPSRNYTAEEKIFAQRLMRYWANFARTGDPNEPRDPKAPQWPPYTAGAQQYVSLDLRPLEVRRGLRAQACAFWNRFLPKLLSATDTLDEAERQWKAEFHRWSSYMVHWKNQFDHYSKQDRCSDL
Estrogen receptor (Homo sapiens), sequence (P03372 whole entry, looked up): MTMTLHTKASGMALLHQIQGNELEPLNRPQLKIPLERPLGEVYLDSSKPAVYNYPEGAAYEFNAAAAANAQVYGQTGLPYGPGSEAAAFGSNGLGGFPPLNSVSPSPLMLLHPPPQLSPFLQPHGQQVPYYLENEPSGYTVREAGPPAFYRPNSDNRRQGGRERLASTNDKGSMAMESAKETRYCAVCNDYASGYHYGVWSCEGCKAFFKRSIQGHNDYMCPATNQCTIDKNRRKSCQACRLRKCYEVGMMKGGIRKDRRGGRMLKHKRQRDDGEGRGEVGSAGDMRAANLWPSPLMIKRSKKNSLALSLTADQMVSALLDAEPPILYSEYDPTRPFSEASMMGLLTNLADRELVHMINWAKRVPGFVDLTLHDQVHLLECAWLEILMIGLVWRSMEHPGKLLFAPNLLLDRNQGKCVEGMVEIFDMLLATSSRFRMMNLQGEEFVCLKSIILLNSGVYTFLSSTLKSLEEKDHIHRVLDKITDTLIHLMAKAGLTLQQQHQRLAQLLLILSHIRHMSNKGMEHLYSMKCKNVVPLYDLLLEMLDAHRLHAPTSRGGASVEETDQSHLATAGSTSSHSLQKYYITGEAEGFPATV
Peroxisome proliferator-activated receptor gamma (Homo sapiens), sequence (P37231 whole entry, looked up): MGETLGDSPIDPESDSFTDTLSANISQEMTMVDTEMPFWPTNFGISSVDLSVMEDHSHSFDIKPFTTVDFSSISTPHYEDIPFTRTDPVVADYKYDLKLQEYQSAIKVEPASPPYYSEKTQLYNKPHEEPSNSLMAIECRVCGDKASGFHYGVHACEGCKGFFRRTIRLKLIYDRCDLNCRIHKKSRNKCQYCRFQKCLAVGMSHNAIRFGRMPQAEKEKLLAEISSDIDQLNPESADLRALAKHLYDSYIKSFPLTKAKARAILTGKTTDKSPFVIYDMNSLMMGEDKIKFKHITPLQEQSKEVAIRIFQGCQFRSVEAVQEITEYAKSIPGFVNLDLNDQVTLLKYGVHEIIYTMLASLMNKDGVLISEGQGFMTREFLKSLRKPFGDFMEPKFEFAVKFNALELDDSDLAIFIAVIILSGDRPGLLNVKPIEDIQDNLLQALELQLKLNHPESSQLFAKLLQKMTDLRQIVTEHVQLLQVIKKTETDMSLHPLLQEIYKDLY
Aromatase (Homo sapiens), sequence (P11511 whole entry, looked up): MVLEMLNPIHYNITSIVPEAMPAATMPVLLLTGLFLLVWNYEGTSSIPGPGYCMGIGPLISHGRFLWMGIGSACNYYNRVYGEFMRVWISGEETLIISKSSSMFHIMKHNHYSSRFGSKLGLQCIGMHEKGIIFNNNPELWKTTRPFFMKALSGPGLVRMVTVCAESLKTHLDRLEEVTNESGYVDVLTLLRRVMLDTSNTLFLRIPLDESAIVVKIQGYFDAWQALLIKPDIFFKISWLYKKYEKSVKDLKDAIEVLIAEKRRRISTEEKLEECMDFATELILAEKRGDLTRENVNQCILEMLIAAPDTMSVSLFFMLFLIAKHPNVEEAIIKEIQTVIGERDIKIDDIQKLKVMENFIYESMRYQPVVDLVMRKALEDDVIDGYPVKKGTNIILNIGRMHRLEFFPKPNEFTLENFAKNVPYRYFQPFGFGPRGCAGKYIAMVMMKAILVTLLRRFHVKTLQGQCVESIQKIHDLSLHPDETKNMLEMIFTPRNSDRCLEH
Glucocorticoid receptor (Homo sapiens), sequence (P04150 whole entry, looked up): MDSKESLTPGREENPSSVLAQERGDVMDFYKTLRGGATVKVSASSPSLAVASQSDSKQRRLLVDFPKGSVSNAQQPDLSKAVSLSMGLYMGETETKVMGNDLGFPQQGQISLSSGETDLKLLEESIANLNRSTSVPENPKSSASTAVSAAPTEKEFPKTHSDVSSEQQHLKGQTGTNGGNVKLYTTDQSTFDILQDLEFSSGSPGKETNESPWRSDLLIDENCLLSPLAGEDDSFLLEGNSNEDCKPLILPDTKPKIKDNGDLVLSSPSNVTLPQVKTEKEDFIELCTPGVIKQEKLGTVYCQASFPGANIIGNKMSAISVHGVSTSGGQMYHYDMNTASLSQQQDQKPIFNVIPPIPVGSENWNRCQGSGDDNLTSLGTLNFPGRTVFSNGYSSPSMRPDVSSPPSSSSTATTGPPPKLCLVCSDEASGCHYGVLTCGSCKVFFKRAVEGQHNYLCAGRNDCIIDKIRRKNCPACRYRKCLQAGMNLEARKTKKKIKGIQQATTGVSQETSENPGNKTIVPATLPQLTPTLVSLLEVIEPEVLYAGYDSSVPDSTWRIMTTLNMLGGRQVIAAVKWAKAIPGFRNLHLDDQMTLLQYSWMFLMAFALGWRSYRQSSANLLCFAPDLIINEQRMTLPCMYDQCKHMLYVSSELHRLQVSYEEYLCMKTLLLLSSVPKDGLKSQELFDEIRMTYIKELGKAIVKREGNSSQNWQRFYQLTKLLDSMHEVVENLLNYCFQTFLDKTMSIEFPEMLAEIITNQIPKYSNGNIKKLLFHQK

With `C[C@]12CC[C@H]3[C@@H](CCC4=CC(=O)CC[C@@]43C)[C@@H]1CC[C@@H]2OC(=O)CCc1ccccc1`, the compound was classed as inactive in [1], in [3], in [4], in assay [5], in [6] and in [7]. The call in [8], in assay [9], in [10], in [11], in [12] and in assay [13] was inactive. Further, the call in assay [14], in assay [15], in assay [20], in [22], in [27] and in [29] was inactive. For the same compound, the Potency entry (in assay [2]; in [19]; in assay [21]; in assay [23]; in [26]; with Aromatase (Homo sapiens)) was “inactive” throughout. Besides, in assay [28], the Potency result is “inactive”. Further, the Potency in assay [16] was 5.45 µM (active); in assay [17], 8.63 µM (active); in [18] it was 8.63 µM (active); in [24], 3.89 µM [inconclusive] (active); in assay [25] it was 30.6 nM (active).
Turning to `CCCCCCCCCCC[C@@H](C[C@@H]1OC(=O)[C@H]1CCCCCC)OC(=O)[C@H](CC(C)C)NC=O`, the Potency entry in [30] is “inactive”.
For `CCOc1ccc(Cc2nccc3cc(OCC)c(OCC)cc23)cc1OCC`, the Potency in assay [31] was 15.5 µM (active). In addition, the Potency entry in [30] is “inactive”.
